# In article PMC7862700, “An all-to-all approach to the identification of sequence-specific readers for epigenetic DNA modifications on cytosine”:
# Tests used:
# Assay in all cases: DAPPL (digital affinity profiling via proximity ligation, sequencing); 10 mM Tris-HCl pH 7.5, 50 mM NaCl, 1 mM DTT, 4% glycerol, room temperature, 30 min; GST-TFs on glutathione beads, 16-mer random dsDNA library, 0.1% formaldehyde crosslink after washing; high values mean tight binding
# Details in all cases: protein: recombinant; tags: N-terminal GST; dsDNA, one strand shown
# FLI1 = target: T1, FLI1 (Homo sapiens, UniProt Q01543 1-452)
# T1 sequence: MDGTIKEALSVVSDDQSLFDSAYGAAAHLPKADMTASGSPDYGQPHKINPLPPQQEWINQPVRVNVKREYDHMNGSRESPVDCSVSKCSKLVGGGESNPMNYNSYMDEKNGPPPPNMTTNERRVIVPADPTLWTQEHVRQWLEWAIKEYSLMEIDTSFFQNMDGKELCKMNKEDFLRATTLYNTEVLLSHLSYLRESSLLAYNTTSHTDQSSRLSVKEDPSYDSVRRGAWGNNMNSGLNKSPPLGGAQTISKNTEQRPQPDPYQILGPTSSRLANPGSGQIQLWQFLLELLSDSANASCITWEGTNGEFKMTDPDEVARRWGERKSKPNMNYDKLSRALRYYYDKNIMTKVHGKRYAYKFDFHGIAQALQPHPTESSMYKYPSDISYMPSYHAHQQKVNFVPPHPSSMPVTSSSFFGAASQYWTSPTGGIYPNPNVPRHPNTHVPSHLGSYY
# Procedure, shortened: (§1)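 Pools were built from human transcription factors expressed in yeast as GST fusions, captured on glutathione beads and DNA-barcoded, along with a tag-only sample. Incubation with 200 nmole of a 16-mer random double-stranded DNA library lasted 30 min at room temperature in Tris/NaCl/DTT/glycerol buffer, and was followed by washing, 0.1% formaldehyde crosslinking, proximity ligation, PCR amplification and Illumina NextSeq500 sequencing. Binding signal is the quotient of each hexamer's read frequency for a factor and its frequency for the tag-only sample.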
# ELK1 = target: T2, ELK1 (Homo sapiens, UniProt P19419 1-428)
# T2 sequence: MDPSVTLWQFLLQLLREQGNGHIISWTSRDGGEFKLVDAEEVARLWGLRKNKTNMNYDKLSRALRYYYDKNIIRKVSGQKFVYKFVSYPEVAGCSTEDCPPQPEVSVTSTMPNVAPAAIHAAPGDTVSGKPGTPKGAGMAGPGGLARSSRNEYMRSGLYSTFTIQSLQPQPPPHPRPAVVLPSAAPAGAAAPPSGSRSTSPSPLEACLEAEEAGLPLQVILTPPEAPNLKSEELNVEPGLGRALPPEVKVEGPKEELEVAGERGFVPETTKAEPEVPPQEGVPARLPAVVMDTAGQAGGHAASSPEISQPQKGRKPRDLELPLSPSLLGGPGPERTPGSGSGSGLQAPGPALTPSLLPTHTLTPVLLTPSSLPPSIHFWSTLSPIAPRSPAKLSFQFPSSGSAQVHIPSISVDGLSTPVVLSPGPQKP
# Procedure, shortened: as §1
# GABPA = target: T3, GABPA (Homo sapiens, UniProt Q06546 1-454)
# T3 sequence: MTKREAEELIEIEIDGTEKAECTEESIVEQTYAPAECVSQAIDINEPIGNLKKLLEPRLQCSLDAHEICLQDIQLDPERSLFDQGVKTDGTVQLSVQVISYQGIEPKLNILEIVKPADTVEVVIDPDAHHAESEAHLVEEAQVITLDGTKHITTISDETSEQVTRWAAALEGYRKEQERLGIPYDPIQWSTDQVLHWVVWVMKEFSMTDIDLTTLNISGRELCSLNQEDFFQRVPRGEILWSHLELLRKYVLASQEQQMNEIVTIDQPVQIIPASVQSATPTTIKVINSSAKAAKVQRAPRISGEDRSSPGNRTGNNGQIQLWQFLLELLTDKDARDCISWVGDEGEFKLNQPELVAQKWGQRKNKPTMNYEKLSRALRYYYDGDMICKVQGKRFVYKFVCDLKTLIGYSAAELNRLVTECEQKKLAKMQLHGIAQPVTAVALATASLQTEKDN
# Procedure, shortened: as §1
# ERG = target: T4, ERG (Homo sapiens, UniProt P11308 1-479)
# T4 sequence: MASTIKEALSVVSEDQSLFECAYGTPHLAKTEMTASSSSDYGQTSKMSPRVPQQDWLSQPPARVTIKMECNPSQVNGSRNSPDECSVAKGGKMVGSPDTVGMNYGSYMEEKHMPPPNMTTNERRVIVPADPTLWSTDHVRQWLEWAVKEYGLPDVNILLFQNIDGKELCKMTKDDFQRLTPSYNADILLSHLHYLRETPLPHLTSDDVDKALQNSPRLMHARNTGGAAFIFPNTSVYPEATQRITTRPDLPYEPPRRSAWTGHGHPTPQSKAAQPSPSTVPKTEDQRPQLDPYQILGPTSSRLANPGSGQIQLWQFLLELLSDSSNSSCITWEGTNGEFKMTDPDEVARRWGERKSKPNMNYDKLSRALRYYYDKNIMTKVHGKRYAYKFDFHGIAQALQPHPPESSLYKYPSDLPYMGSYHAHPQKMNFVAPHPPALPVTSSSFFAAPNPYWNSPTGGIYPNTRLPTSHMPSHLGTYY
# Procedure, shortened: as §1
# ELF1 = ELF1 (Homo sapiens, UniProt P32519 1-619)
# Sequence of ELF1 (P32519 whole entry): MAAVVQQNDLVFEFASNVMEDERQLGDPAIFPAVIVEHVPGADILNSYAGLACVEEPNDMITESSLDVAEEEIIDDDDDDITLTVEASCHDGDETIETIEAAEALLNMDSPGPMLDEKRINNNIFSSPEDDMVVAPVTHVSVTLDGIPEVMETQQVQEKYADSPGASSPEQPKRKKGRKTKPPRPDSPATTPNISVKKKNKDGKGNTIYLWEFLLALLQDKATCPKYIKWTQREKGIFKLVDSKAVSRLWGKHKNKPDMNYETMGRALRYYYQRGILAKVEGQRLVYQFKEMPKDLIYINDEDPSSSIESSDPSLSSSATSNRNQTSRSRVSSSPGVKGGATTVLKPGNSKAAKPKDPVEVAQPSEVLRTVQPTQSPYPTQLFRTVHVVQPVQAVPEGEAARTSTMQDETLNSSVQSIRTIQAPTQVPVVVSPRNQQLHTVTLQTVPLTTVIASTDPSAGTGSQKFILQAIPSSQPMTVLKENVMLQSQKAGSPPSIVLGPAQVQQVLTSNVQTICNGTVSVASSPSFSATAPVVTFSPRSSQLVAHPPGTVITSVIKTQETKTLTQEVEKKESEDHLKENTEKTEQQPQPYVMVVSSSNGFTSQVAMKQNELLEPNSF
# Procedure, shortened: as §1
# EHF = target: T5, EHF (Homo sapiens, UniProt Q9NZC4 1-300)
# T5 sequence: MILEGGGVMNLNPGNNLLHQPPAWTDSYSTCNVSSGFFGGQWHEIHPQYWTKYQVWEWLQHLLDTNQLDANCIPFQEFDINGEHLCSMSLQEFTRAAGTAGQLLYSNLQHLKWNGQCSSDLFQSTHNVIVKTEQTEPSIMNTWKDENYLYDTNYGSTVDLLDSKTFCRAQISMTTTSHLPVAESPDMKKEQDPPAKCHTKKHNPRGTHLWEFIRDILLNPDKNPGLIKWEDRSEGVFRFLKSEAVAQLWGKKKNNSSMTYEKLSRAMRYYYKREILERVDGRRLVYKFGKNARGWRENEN
# Procedure, shortened: as §1
# SPI1 = SPI1 (Homo sapiens, UniProt P17947 1-270)
# Procedure, shortened: as §1
# ETV5 = ETV5 (Homo sapiens, UniProt P41161 1-510)
# Sequence of ETV5 (P41161 whole entry): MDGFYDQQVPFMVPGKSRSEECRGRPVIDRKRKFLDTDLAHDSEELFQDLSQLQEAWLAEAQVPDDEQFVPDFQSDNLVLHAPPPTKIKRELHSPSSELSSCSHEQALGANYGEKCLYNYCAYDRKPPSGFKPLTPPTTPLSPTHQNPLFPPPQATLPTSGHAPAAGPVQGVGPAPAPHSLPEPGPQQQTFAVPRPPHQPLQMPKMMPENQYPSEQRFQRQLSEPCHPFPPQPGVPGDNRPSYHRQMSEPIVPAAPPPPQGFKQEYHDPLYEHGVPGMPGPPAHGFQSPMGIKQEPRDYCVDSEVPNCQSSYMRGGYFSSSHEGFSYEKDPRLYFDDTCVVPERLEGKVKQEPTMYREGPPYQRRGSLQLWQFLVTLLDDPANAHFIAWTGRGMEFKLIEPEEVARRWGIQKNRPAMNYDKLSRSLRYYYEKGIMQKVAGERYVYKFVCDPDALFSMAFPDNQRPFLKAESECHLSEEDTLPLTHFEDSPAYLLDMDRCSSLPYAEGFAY
# Procedure, shortened: as §1
# ELF4 = ELF4 (Homo sapiens, UniProt Q99607 1-663)
# Sequence of ELF4 (Q99607 whole entry): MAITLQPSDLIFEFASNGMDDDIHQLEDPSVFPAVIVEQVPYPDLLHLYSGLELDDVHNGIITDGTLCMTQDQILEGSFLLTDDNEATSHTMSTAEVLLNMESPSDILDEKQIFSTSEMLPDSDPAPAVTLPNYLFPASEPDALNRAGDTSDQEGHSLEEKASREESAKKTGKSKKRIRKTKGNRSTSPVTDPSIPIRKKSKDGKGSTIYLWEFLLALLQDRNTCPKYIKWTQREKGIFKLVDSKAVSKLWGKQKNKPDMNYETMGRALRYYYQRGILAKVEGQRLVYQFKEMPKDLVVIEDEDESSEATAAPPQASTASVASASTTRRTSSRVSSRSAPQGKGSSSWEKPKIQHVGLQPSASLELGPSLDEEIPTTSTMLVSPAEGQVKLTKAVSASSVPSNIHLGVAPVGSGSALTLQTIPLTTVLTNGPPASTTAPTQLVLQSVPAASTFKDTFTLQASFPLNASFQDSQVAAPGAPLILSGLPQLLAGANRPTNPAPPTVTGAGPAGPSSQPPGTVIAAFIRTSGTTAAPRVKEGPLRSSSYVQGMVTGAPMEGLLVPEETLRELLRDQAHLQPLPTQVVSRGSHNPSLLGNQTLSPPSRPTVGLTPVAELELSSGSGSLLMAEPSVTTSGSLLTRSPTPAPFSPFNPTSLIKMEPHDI
# Procedure, shortened: as §1
# ELF3 = target: T6, ELF3 (Homo sapiens, UniProt P78545 1-371)
# T6 sequence: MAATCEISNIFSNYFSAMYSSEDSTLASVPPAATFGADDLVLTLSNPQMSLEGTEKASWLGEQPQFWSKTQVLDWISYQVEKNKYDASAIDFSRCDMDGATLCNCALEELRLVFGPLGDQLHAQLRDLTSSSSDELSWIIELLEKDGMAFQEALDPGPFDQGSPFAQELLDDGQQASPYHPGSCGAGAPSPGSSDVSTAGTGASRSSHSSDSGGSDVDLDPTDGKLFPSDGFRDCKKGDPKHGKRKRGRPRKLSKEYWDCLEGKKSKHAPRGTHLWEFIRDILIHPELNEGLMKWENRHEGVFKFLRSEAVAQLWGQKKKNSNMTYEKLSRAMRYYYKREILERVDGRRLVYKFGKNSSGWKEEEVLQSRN
# Procedure, shortened: as §1
# ETV1 = ETV1 (Homo sapiens, UniProt P50549 1-477)
# Sequence of ETV1 (P50549 whole entry): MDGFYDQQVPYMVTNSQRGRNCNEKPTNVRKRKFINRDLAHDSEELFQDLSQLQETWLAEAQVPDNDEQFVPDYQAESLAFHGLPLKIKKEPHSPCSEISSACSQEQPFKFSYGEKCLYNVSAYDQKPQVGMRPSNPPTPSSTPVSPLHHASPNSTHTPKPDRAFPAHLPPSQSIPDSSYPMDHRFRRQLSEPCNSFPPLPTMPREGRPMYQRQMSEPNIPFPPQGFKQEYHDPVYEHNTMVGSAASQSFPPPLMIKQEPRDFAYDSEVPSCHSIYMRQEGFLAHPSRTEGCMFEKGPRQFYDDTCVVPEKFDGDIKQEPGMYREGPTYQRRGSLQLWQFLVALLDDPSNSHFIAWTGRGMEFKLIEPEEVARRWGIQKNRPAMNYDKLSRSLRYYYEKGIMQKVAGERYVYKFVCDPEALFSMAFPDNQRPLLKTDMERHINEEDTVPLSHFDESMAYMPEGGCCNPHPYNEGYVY
# Procedure, shortened: as §1
# ERF = target: T7, ERF (Homo sapiens, UniProt P50548 1-548)
# T7 sequence: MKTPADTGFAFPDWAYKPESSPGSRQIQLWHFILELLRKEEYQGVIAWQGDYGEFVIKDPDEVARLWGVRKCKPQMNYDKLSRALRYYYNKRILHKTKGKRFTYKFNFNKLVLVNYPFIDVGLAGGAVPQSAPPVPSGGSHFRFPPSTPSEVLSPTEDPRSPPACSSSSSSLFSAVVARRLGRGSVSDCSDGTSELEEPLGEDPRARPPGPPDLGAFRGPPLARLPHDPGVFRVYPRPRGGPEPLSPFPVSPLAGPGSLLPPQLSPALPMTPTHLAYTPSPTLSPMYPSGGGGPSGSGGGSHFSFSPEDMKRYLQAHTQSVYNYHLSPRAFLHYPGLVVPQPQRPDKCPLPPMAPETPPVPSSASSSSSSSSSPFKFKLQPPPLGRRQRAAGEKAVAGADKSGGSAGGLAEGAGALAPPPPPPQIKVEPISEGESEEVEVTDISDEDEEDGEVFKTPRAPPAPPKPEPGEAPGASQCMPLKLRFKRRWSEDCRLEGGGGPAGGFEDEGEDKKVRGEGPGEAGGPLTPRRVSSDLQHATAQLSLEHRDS
# Procedure, shortened: as §1
# ETV3L = target: T8, ETV3L (Homo sapiens, UniProt Q6ZN32 1-361)
# T8 sequence: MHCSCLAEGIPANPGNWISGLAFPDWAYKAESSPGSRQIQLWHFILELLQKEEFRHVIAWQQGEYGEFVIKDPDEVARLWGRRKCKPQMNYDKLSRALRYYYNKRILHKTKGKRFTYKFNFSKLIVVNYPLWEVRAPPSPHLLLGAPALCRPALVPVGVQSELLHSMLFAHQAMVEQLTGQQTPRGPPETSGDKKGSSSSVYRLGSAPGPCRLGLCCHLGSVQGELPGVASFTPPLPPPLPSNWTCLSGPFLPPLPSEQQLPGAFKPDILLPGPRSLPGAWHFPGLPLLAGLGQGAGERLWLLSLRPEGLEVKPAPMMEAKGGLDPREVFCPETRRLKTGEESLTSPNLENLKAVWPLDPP
# Procedure, shortened: as §1
# ETS2 = target: T9, ETS2 (Homo sapiens, UniProt P15036 1-469)
# T9 sequence: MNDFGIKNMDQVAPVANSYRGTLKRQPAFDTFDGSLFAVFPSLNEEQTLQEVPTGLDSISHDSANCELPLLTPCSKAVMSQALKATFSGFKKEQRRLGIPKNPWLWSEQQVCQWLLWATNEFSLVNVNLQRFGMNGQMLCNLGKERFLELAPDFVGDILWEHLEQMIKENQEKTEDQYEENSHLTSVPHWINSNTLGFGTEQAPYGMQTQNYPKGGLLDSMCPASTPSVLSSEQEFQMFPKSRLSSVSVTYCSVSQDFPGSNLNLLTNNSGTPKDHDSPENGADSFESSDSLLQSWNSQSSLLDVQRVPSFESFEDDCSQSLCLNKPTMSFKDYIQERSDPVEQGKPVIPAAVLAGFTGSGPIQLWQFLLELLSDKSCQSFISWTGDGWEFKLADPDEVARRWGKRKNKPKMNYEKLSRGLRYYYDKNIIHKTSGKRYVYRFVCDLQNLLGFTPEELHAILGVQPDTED
# Procedure, shortened: as §1
# ETV7 = target: T10, ETV7 (Homo sapiens, UniProt Q9Y603 1-341)
# T10 sequence: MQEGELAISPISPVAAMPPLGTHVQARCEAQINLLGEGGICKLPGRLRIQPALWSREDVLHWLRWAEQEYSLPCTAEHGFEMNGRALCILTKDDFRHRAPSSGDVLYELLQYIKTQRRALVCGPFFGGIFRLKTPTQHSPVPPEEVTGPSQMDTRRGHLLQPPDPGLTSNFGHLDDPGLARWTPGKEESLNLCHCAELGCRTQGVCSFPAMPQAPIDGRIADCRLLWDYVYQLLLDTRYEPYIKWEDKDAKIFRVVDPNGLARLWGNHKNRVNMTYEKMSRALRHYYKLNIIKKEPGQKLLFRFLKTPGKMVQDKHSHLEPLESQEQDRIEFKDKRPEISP
# Procedure, shortened: as §1
# ETV3 = target: T11, ETV3 (Homo sapiens, UniProt P41162-2 1-143)
# T11 sequence: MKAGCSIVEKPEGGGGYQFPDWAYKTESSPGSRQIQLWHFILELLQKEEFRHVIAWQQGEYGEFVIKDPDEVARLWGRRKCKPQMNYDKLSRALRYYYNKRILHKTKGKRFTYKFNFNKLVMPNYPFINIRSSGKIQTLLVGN
# Procedure, shortened: as §1
# ETV6 = ETV6 (Homo sapiens, UniProt P41212 1-452)
# Sequence of ETV6 (P41212 whole entry): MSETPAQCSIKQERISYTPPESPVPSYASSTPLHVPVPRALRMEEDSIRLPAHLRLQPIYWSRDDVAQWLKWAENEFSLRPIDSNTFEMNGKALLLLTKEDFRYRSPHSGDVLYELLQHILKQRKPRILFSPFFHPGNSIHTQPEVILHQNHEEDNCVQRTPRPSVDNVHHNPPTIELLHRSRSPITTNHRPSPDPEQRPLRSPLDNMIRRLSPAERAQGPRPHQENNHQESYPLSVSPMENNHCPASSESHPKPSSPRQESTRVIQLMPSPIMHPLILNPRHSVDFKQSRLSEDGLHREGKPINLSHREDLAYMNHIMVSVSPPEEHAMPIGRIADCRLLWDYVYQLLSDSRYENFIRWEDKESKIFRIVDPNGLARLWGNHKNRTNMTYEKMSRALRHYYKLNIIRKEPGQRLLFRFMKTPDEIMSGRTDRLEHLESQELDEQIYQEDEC
# Procedure, shortened: as §1
sequence,measurement,setting,value
GTACGC,binding signal,FLI1,"1.05 fold enrichment (6-mer frequency, TF over GST control)"
same,binding signal,ELK1,"1.03 fold enrichment (6-mer frequency, TF over GST control)"
same,binding signal,GABPA,"1.04 fold enrichment (6-mer frequency, TF over GST control)"
same,binding signal,ERG,"1.09 fold enrichment (6-mer frequency, TF over GST control)"
same,binding signal,ELF1,"1.05 fold enrichment (6-mer frequency, TF over GST control)"
same,binding signal,EHF,"1.03 fold enrichment (6-mer frequency, TF over GST control)"
same,binding signal,SPI1,"1.05 fold enrichment (6-mer frequency, TF over GST control)"
same,binding signal,ETV5,"1.08 fold enrichment (6-mer frequency, TF over GST control)"
same,binding signal,ELF4,"1.05 fold enrichment (6-mer frequency, TF over GST control)"
same,binding signal,ELF3,"1.17 fold enrichment (6-mer frequency, TF over GST control)"
same,binding signal,ETV1,"1.09 fold enrichment (6-mer frequency, TF over GST control)"
same,binding signal,ERF,"1.05 fold enrichment (6-mer frequency, TF over GST control)"
same,binding signal,ETV3L,"1.11 fold enrichment (6-mer frequency, TF over GST control)"
same,binding signal,ETS2,"1.06 fold enrichment (6-mer frequency, TF over GST control)"
same,binding signal,ETV7,"1.09 fold enrichment (6-mer frequency, TF over GST control)"
same,binding signal,ETV3,"1.14 fold enrichment (6-mer frequency, TF over GST control)"
same,binding signal,ETV6,"1.07 fold enrichment (6-mer frequency, TF over GST control)"
